# Assay results published in PubChem BioAssay (EPA / NIEHS).
# Results filed as inconclusive are left out. Active and inactive are the calls of the source. How the source made its calls, unless noted: active means hit-call score of the fitted dose curve at least 0.9, where 1 is the maximum; inconclusive means response in the unintended direction; inactive means score below 0.9.
# What was measured:
# [1] = read-out: xenobiotic metabolism (CYP1A2), CYP1A2 (gene 1544); test: CLD_CYP1A2_6hr: CellzDirect (CLD) Gene Expression Assay for xenobiotic metabolism (CYP1A2) at 6 hours (AID 2283663);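 on AC50: potency is for induction meaning a rise in mRNA above DMSO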
# Summary of the method: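 mRNA levels quantified by quantitative nuclease protection assay with chemiluminescence, 6 h after dosing human primary hepatocyte cultures (two donors) across several concentrations, vehicle 0.2% DMSO. Induction fitted upward versus DMSO; phase-contrast cytotoxicity annotated.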
# [2] = CCTE_Simmons_CellTiterGLO_HEK293T: Viability Assessment in CCTE's Assays for Thyroperoxidase (TPO) Inhibition, Simmons Lab (AID 2283665);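 on AC50: cells exposed to compound for 24 h before readout; actives reduce ATP signal below DMSO vehicle meaning cytotoxicity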
# Summary of the method: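 ATP depletion measured in HEK293T cells after 24 h dosing (8 concentrations, 5 nM–87.5 uM final; DMSO 0.5%) using CellTiter-Glo luminescence; curves fit for loss of signal against DMSO baseline.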
# [3] = read-out: sulfotransferase (SULT2A), SULT2A1 (gene 6822); test: CLD_SULT2A_6hr: CellzDirect (CLD) Gene Expression Assay for sulfotransferase (SULT2A) at 6 hours (AID 2283669);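 further: hits raise transcript level above the DMSO vehicle baseline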
# Summary of the method: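 Measured 6 h after dosing, SULT2A1 mRNA in human hepatocyte lysates was quantified by S1 nuclease protection with chemiluminescent detection. Increases fitted against 0.2% DMSO vehicle baseline; phase-contrast cytotoxicity recorded yes/no.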
# [4] = read-out: glucuronosyltransferase (UGT1A1), UGT1A1 (gene 54658); test: CLD_UGT1A1_6hr: CellzDirect (CLD) Gene Expression Assay for glucuronosyltransferase (UGT1A1) at 6 hours (AID 2283672)
# Summary of the method: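 UGT1A1 mRNA induction, read by quantitative nuclease protection assay, 6 h after dosing primary human hepatocytes (two donors, 0.2% DMSO vehicle). Gain of signal fitted relative to vehicle.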
# [5] = read-out: xenobiotic metabolism (CYP1A1), CYP1A1 (gene 1543); test: CLD_CYP1A1_24hr: CellzDirect (CLD) Gene Expression Assay for xenobiotic metabolism (CYP1A1) at 24 hours (AID 2283673);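 further: CYP1A1 mRNA level by quantitative nuclease protection with chemiluminescence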
# Summary of the method: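 Transcript levels were read at 24 h by qNPA chemiluminescence in human liver primary cells. Cells got daily fresh dosing at multiple concentrations (vehicle 0.2% DMSO). Induction fitted upward against DMSO; phase-contrast cytotoxicity annotated.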
# [6] = Tanguay_ZF_120hpf_TR_legacy: (Legacy) Oregon State University Tanguay Lab 120 Hour Post-fertilization zebrafish Assay for Touch Response (AID 2283667)
# Summary of the method: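 Binary touch-response call at 120 hpf, analysed as gain of signal versus DMSO baseline. Wild-type 5D larvae, static exposure at 28C, 0.64% DMSO final; 5uM trimethyltin chloride as positive control.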
# [7] = read-out: organic anion transporter (SLCO1B1), SLCO1B1 (gene 10599); test: CLD_SLCO1B1_6hr: CellzDirect (CLD) Gene Expression Assay for organic anion transporter (SLCO1B1) at 6 hours (AID 2283668);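 further: active means mRNA induction above DMSO baseline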
# Summary of the method: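 SLCO1B1 mRNA induction measured 6 h after dosing by quantitative nuclease protection with chemiluminescent read-out, in human primary hepatocyte cultures given chemicals at several concentrations (vehicle 0.2% DMSO). Increase over DMSO baseline fitted; morphology-based cytotoxicity annotated yes/no.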
# [8] = read-out: Cytochrome P450 (CYP24A1_1), CYP24A1 (gene 1591); test: LTEA_HepaRG_CYP24A1_1: Life Technologies and Expression Analysis (LTEA) Assay for Cytochrome P450 (CYP24A1_1) using HepaRG (AID 2283671; active means hit-call score of the fitted dose curve at least 0.9, where 1 is the maximum; inactive means score below 0.9); conditions: mRNA level, 48 h; actives raise or lower the signal
# Summary of the method: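 Readout is CYP24A1 transcript level by qRT-PCR, normalized to three housekeeping genes, with gain or loss of signal fitted against 0.5% DMSO. Human HepaRG cells received compound for 48 h at up to 100 uM.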
# [9] = read-out: ABC Transporter (ABCB11), ABCB11 (gene 8647); test: CLD_ABCB11_6hr: CellzDirect (CLD) Gene Expression Assay for ABC Transporter (ABCB11) at 6 hours (AID 2283675);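 further: hits raise ABCB11 mRNA level so AC50 marks induction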
# Summary of the method: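 Read-out was ABCB11 mRNA gain of signal by quantitative nuclease protection assay, relative to 0.2% DMSO vehicle, 6 h post-dose. Cells were primary human hepatocytes from two donors, treated across multiple concentrations; phase-contrast cytotoxicity noted yes/no.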
# [10] = read-out: alkyl and aryl transferase (GSTA2), GSTA2 (gene 2939); test: CLD_GSTA2_6hr: CellzDirect (CLD) Gene Expression Assay for alkyl and aryl transferase (GSTA2) at 6 hours (AID 2283666)
# Summary of the method: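 GSTA2 transcript induction at 6 h, quantified by nuclease protection (qNPA) with chemiluminescent detection, in human liver primary hepatocytes exposed to several compound concentrations with 0.2% DMSO as baseline; phase-contrast morphology annotated apparent cytotoxicity.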
structure (smiles),measurement,setting,value
CSC1=N[C@@](C)(c2ccccc2)C(=O)N1Nc1ccccc1,outcome,[1],inactive
same,outcome,[2],inactive
same,outcome,[3],inactive
same,outcome,[4],inactive
same,AC50,[5],3 µM (active)
CC(C)=CC1C(C(=O)OCN2C(=O)C3=C(CCCC3)C2=O)C1(C)C (centres undefined),outcome,[1],inactive
same,outcome,[6],inactive
same,outcome,[4],inactive
same,outcome,[5],inactive
CCCSP(=O)(OCC)Oc1ccc(Br)cc1Cl (centres undefined),outcome,[1],inactive
same,AC50,[2],41.5 µM (active)
same,outcome,[6],inactive
same,outcome,[7],inactive
same,outcome,[4],inactive
same,AC50,[5],20 µM (active)
CC(COc1ccc(Oc2ccccc2)cc1)Oc1ccccn1 (centres undefined),outcome,[1],inactive
same,outcome,[6],inactive
same,outcome,[7],inactive
same,outcome,[8],inactive
same,outcome,[4],inactive
same,outcome,[5],inactive
same,outcome,[9],inactive
COP(=O)(NC(C)=O)SC (centres undefined),outcome,[1],inactive
same,outcome,[2],inactive
same,outcome,[7],inactive
same,outcome,[4],inactive
CC(C1CC1)C(O)(Cn1cncn1)c1ccc(Cl)cc1 (centres undefined),AC50,[1],0.00638 µM (active)
same,outcome,[6],inactive
same,outcome,[4],inactive
same,AC50,[5],11.9 µM (active)
same,outcome,[9],inactive
CSc1nc(NC(C)C)nc(NC(C)C)n1,outcome,[1],inactive
same,outcome,[6],inactive
same,outcome,[7],inactive
same,outcome,[8],inactive
same,outcome,[4],inactive
same,AC50,[5],6.14 µM (active)
CCC(=O)Nc1ccc(Cl)c(Cl)c1,AC50,[1],8.75 µM (active)
same,outcome,[2],inactive
same,outcome,[4],inactive
same,AC50,[5],5.72 µM (active)
same,outcome,[9],inactive
CC1(C(=O)Nc2ccc(O)c(Cl)c2Cl)CCCCC1,outcome,[10],inactive
C=C(C)[C@H]1Cc2c(ccc3c2O[C@@H]2COc4cc(OC)c(OC)cc4[C@@H]2C3=O)O1,outcome,[10],inactive
